Laboratory results: PubChem BioAssay (Tox21)
Records with an inconclusive call do not appear. Where a call stands in place of a potency, no number is given. Where a structure was tested more than once in an assay, its records may differ in their call. Activity calls are given as the source filed them. Unless noted, the call rests on the fitted dose curve.

What was measured:
[1] = Nuclear factor erythroid 2-related factor 2/antioxidant responsive element (Nrf2/ARE) small molecule agonists: qHTS cell viability counter screen in human keratinocytes (AID 1919968; active means well fitted curve in the direction sought with a large enough effect in the repeat runs; an effect the other way counts as inactive or inconclusive; further: nearly all actives have a fitted effect of over 55% in size)
Summary of the method: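 Stably transfected HaCaT (KeratinoSens), 1,500/well. Test agents in DMSO were applied for 23 h, 37 C/5% CO2. CellTiter-Fluor was incubated 1 h before the fluorescence read.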

[2] = Nuclear factor erythroid 2-related factor 2/antioxidant responsive element (Nrf2/ARE) small molecule agonists: luciferase reporter gene qHTS assay in human keratinocytes (AID 1919969); further: nearly all actives have a fitted effect of over 35% in size; further: potency means the concentration at half of the fitted maximal effect
[3] = target: Gonadotropin-releasing hormone receptor (Homo sapiens) (UniProt P30968); test: Human gonadotropin-releasing hormone receptor (GnRHR) small molecule agonists, calcium flux assay in GnRHR-HEK293 cells (AID 1920063); further: nearly all actives have a fitted effect of over 35% in size
Summary of the method: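 Stable human GnRHR HEK293 line. 18 h plating, then calcium dye for 1 h at 37 C. Agonist-mode compound addition from DMSO stocks; fluorescence monitored 3 min.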

[4] = target: KiSS-1 receptor (Homo sapiens) (UniProt Q969F8); test: Human kisspeptin (KISS1R) small molecule agonists, calcium flux assay in KISS1R-HEK293 cells (AID 1920064; active means well fitted curve in the direction sought with a large enough effect in the repeat runs; an effect the other way counts as inactive or inconclusive)
Summary of the method: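 After overnight (18 h) culture at 37 C/5% CO2, human KISS1R-HEK293 cells received calcium dye for 1 h, then test compound; emission at 540 nm (excitation 480 nm) was tracked for 3 min.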

[5] = G protein-coupled receptor (GPCR) small molecule agonists, calcium flux assay: HEK293 wild type cell line counter screen (AID 1920065)
Summary of the method: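 Following 18 h incubation at 37 C/5% CO2, plates got calcium dye for 1 h; compounds, ATP or DMSO were then pinned in and fluorescence followed kinetically (480/540 nm).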

[6] = p53 small molecule agonists, cell-based qHTS assay with human liver microsomes (AID 1963577)
Summary of the method: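 p53RE-bla reporter cells were pre-incubated 5 h at 37 C, then treated with compounds plus human liver microsomes (0.5 mg/mL final) and NADPH (0.5 mg/mL final) for 16 h at 37 C. Beta-lactamase activity was read by LiveBLAzer fluorescence after 2 h at room temperature.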

[7] = p53 small molecule agonists, cell-based qHTS assay with rat liver microsomes (AID 1963578)
Summary of the method: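 p53RE-bla cells were exposed to compounds together with rat liver microsomes (0.5 mg/mL final) and NADPH (0.5 mg/mL final) for 16 h at 37 C, then read by LiveBLAzer beta-lactamase fluorescence after 2 h at room temperature.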

[8] = p53 small molecule agonists, cell-based qHTS assay with human liver microsomes: qHTS cell viability counter screen (AID 1963579); further: nearly all actives have a fitted effect of over 45% in size
Summary of the method: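 p53RE-bla cells (4,000/well) were pre-incubated 5 h at 37 C, then given compounds in DMSO plus human liver microsomes (0.5 mg/mL final) and NADPH (0.5 mg/mL final) for 16 h at 37 C. Viability was read by CellTiter-Glo luminescence.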

[9] = p53 small molecule agonists, cell-based qHTS assay: qHTS cell viability counter screen (AID 1963581); further: nearly all actives have a fitted effect of over 45% in size
Summary of the method: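 qHTS counter screen: 16 h compound exposure at 37 C of p53RE-bla HCT-116 cells (4,000 per well, seeded 5 h prior), cell viability by ATP luminescence.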

[10] = p53 small molecule agonists, cell-based qHTS assay (AID 1963582; active means well fitted activation curve with a large enough effect in the signal ratio in the repeat runs, not every such curve was filed as active; the % refers to the signal ratio; further: potency means the concentration at half of the fitted maximal effect)
Summary of the method: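 Measured: fluorescence from cleaved LiveBLAzer substrate. System: p53RE-bla cells, 16 h compound treatment at 37 C, 2 h substrate step at room temperature.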

[11] = target: 5-hydroxytryptamine receptor 2A (Homo sapiens) (UniProt P28223); test: 5-hydroxytryptamine receptor 2A (HTR2A) small molecule antagonists, cell-based qHTS assay (AID 1963586); further: nearly all actives have a fitted effect of over 45% in size
Summary of the method: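 CHO cells stably expressing human HTR2A were plated for 18 h at 37 C, then loaded with calcium dye for 1 h. Compounds were preincubated 5 min at room temperature before DOI (4 nM solution) was added. Kinetic fluorescence was read for 3 min.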

[12] = target: 5-hydroxytryptamine receptor 2A (Homo sapiens) (UniProt P28223); test: 5-hydroxytryptamine receptor 2A (HTR2A) small molecule agonists, cell-based qHTS assay (AID 1963587); further: nearly all actives have a fitted effect of over 30% in size
Summary of the method: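 HTR2A-CHO cells, plated 18 h at 37 C/5% CO2, dye-loaded 1 h at 37 C; compounds in DMSO added by pin tool (agonist mode). Intracellular calcium flux read as kinetic fluorescence on FDSS over 2 min at 1 s intervals.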

[13] = target: Muscarinic acetylcholine receptor M1 (Homo sapiens) (UniProt P11229); test: Cholinergic receptor muscarinic 1 (CHRM1) small molecule antagonists, cell-based qHTS assay (AID 1963588); further: nearly all actives have a fitted effect of over 40% in size; further: potency means the concentration at half of the fitted maximal effect
Summary of the method: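 Compounds were tested at 15 concentrations in three independent runs. Dye-loaded CHRM1-CHO cells were exposed 5 min at room temperature before stimulation by acetylcholine added at 50nM. Intracellular calcium was read kinetically on FDSS for 3 min.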

[14] = target: Muscarinic acetylcholine receptor M1 (Homo sapiens) (UniProt P11229); test: Cholinergic receptor muscarinic 1 (CHRM1) small molecule agonists, cell-based qHTS assay (AID 1963589); further: nearly all actives have a fitted effect of over 35% in size
Summary of the method: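 Kinetic fluorescence (1 s intervals) of calcium-sensitive dye in human M1 CHO cells after compound addition; cells pre-incubated 18 h at 37 C/5% CO2 and dye-loaded 1 h.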

[15] = cAMP Responsive Elements (CRE) small molecule agonists, cell-based qHTS assay (AID 1963590)
Summary of the method: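 Test agents in DMSO were incubated 3 h at 37 C/5% CO2 with CRE-bla HEK 293T cells seeded 18 h earlier; LiveBLAzer B/G FRET substrate was added and read after 2 h at room temperature.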

[16] = cAMP Responsive Elements (CRE) small molecule antagonists, cell-based qHTS assay (AID 1963591; active means well fitted inhibition curve with a large enough effect in the signal ratio in the repeat runs, not every such curve was filed as active; the % refers to the signal ratio)
Summary of the method: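 Reporter line CRE-bla HEK 293T in dialyzed-FBS DMEM; cells preincubated 18 h, treated 3 h with compound plus NKH477 (0.25 uM final); LiveBLAzer FRET, 2 h RT.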

[17] = target: D(2) dopamine receptor (Homo sapiens) (UniProt P14416); test: Dopamine D2 receptor (DRD2) small molecule agonists, cell-based qHTS assay (AID 1963594); further: nearly all actives have a fitted effect of over 35% in size
Summary of the method: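 HEK293 cells stably expressing DRD2 were cultured 24 h at 37 C, then given Ro20-1724 (0.1 mM final) and compounds for 10 min at room temperature. NKH477 (200nM) was then added for 30 min. cAMP was read by HTRF.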

[18] = target: D(2) dopamine receptor (Homo sapiens) (UniProt P14416); test: Dopamine D2 receptor (DRD2) small molecule antagonists, cell-based qHTS assay (AID 1963595; active means well fitted inhibition curve with a large enough effect in the signal ratio in the repeat runs, with a control signal flat; the % refers to the signal ratio)
Summary of the method: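 Antagonist mode in DRD2-HEK293 cells: after compound addition with 0.1 mM Ro20-1724, cells received quinpirole (12 nM) and NKH477 (200 nM) for 30 min at room temperature; HTRF cAMP read after 1 h detection.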

[19] = target: Beta-2 adrenergic receptor (Homo sapiens) (UniProt P07550); test: Adrenergic beta2 receptor (ADRB2) small molecule antagonists, cell-based qHTS assay (AID 1963592); further: series mostly up to about 92 µM; nearly all actives have a fitted effect of over 50% in size
Summary of the method: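 Assay format: CHO-ADRB2 cells, 18-20hr seeding at 37C/5% CO2, then compound plus 1nM isoproterenol agonist mix for 0.5hr RT. Homogeneous time-resolved fluorescence cAMP detection after 1hr, expressed as 665/615 nm ratio.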

[20] = p53 small molecule agonists, cell-based qHTS assay with rat liver microsomes: qHTS cell viability counter screen (AID 1963580); further: nearly all actives have a fitted effect of over 45% in size
Summary of the method: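 Luminescent ATP readout (CellTiter-Glo, 30 min at room temperature) reports viability of p53RE-bla HCT-116 cells after 16 h at 37 C with test compounds under metabolic activation by rat liver microsomes and NADPH at 0.5 mg/mL final each.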

Sequence of D(2) dopamine receptor (Homo sapiens) (P14416 whole entry, looked up): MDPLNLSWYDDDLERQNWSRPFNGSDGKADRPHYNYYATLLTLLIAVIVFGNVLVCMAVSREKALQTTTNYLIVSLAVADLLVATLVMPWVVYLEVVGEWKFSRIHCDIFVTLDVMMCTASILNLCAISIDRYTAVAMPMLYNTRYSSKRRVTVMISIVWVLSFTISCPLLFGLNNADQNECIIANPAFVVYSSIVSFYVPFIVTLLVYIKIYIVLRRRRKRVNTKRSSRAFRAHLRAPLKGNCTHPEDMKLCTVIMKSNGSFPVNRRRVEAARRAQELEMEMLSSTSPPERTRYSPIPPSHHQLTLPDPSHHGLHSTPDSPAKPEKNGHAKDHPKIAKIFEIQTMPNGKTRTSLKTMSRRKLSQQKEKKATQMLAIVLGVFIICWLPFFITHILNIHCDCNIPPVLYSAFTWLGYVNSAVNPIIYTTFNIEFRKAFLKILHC
Sequence of Gonadotropin-releasing hormone receptor (Homo sapiens) (P30968 whole entry, looked up): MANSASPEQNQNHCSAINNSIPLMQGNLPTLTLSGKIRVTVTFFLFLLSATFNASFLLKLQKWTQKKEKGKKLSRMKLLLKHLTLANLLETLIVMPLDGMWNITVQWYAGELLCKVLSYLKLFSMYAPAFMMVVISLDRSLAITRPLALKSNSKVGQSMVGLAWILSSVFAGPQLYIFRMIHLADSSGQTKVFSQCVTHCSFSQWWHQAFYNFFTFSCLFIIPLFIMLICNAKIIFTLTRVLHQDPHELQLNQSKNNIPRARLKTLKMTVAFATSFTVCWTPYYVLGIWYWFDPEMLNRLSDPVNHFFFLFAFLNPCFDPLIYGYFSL
Sequence of Muscarinic acetylcholine receptor M1 (Homo sapiens) (P11229 whole entry, looked up): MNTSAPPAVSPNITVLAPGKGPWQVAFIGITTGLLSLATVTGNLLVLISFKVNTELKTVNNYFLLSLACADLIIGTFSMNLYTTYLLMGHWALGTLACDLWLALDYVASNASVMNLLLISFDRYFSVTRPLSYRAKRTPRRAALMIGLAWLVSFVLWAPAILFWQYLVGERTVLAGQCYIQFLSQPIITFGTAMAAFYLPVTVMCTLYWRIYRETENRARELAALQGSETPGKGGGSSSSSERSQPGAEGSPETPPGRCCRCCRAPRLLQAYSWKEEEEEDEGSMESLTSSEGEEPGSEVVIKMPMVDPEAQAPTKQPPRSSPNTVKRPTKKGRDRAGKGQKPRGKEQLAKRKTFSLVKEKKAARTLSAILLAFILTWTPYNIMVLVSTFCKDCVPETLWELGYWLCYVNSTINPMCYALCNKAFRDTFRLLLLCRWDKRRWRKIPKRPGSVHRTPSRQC
Sequence of 5-hydroxytryptamine receptor 2A (Homo sapiens) (P28223 whole entry, looked up): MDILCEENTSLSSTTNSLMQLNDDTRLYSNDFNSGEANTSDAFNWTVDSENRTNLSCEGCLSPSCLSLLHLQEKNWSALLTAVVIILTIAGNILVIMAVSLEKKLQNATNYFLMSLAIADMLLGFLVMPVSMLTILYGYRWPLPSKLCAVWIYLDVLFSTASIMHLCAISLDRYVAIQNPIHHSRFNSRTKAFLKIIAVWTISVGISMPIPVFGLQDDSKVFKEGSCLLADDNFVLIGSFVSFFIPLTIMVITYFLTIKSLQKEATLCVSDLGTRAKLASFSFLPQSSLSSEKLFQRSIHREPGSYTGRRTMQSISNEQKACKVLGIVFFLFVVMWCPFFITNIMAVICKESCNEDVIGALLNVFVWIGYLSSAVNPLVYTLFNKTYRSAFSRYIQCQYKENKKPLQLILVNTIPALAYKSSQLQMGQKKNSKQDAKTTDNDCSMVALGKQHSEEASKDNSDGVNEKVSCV
Sequence of KiSS-1 receptor (Homo sapiens) (Q969F8 whole entry, looked up): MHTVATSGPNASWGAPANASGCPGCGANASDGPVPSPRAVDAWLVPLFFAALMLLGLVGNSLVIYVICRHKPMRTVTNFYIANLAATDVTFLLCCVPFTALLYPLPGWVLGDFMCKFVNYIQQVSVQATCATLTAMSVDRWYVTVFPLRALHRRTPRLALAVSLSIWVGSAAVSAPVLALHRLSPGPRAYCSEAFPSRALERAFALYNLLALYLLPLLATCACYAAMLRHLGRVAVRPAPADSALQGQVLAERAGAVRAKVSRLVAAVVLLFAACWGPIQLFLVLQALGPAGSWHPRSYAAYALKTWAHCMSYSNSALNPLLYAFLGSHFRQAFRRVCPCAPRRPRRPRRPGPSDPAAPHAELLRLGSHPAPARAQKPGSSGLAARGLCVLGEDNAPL
Sequence of Beta-2 adrenergic receptor (Homo sapiens) (P07550 whole entry, looked up): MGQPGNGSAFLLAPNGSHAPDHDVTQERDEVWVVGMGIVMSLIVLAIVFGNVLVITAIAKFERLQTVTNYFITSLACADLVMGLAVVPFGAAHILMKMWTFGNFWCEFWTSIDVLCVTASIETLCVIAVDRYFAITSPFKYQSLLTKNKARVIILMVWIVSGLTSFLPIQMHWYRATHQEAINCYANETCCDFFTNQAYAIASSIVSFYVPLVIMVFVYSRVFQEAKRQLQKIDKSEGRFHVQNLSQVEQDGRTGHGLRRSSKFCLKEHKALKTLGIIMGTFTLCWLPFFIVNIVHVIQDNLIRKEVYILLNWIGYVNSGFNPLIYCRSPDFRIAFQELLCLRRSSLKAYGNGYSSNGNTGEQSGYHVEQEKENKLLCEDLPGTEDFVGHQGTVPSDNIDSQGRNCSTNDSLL

Row | Compound | Potency [1] | Potency [2] | Potency [3] | Potency [4] | Potency [5] | Potency [6] | Potency [7] | Potency [8] | Potency [9] | Potency [10] | Potency [11] | Potency [12] | Potency [13] | Potency [14] | Potency [15] | Potency [16] | Potency [17] | Potency [18] | Potency [19] | Potency [20]
1 | COC(=O)[C@@H](N)CCCN/C(N)=N/[N+](=O)[O-] | inactive | inactive | inactive | inactive | inactive | inactive | inactive | inactive | inactive | inactive | inactive | inactive | inactive | inactive | inactive | inactive | inactive | inactive |  | 
2 | Nc1ccccc1Cl | inactive | inactive | inactive | inactive | inactive | inactive | inactive | inactive | inactive | inactive | inactive | inactive | inactive | inactive | inactive | inactive | inactive | inactive | inactive | 
3 | C[C@H]1O[C@H](OC2[C@@H](O)[C@@H](O)C(O)[C@H](O)[C@H]2O)[C@@H](N)C[C@@H]1N=C(N)C(=O)O (stereo not given in full) | inactive | inactive | inactive | inactive | inactive | inactive | inactive | inactive | inactive | inactive | inactive | inactive | inactive | inactive | inactive | inactive | inactive | inactive | inactive | 
4 | OC[P+](CO)(CO)CO | inactive | inactive | inactive | inactive | inactive | inactive | inactive |  | inactive | inactive | inactive | inactive | inactive | inactive | inactive | inactive | inactive | inactive | inactive | inactive
5 | CC(c1ccc(O)cc1)c1ccc(O)cc1 | inactive | 64.3 µM (active) and inactive | inactive | inactive | inactive | inactive | inactive | inactive | inactive | 38.2 µM (active) |  | inactive | 15.7 µM (active) and inactive | inactive | inactive | inactive | inactive | inactive | inactive | 
6 | C=CCc1ccc2c(c1)OCO2 | inactive | inactive | inactive | inactive | inactive | inactive | inactive | inactive | inactive | inactive |  |  |  |  |  | inactive |  | inactive | inactive | 
7 | ClCc1cccnc1 | inactive | inactive | inactive | inactive | inactive | inactive | inactive |  | inactive | inactive | inactive | inactive | inactive | inactive | inactive | inactive | inactive | inactive | inactive | inactive
